High-throughput results (PubChem BioAssay)
IL-1B inflam inh: qHTS for Inhibitors of Inflammasome Signaling: IL-1-beta AlphaLISA Primary Screen. actives 4.7% (n = 360,000). activity change, % at 57.5 µM. THP-1 LPS/ATP IL-1B secretion, AlphaLISA, 16 h; stronger effect = lower value; in the data active = activity change below about -50%; inconclusive = mostly about -30% to -49%; also: % is scaled to controls: 0 for no effect and ±100 for the full control effect
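THP-1 cells pretreated 1 hr with compounds (up to 57.5 uM final), then stimulated with LPS (250 ng/mL final) plus ATP (1.25 mM final); secreted IL-1B measured by AlphaLISA after 16 hr, decreased signal indicating inhibition.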
TDP1 cell CPT: qHTS for Inhibitors of human tyrosyl-DNA phosphodiesterase 1 (TDP1): qHTS in cells in presence of CPT; chicken DT40 Tdp1-/-;hTDP1 cells + 20 nM CPT, ATP luminescence, 48 h; Potency, µM (titrated, usually from 46.2 µM), for the others: top-dose activity change, negative = growth inhibition, hits mostly inhibitors; actives 12% (n = 420,000); AID 686979, 2013; also: potency is read from the fitted curve at half-maximal effect; % is scaled to controls: 0 for no effect and ±100 for the full control effect; nearly all actives have a fitted effect of over 55% in size
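Cell growth measured by CellTiter-Glo luminescence after a minimum 48 h, 37 C compound exposure with 20 nM CPT in Tdp1-knockout DT40 cells stably expressing hTDP1, seeded 400/well; qHTS titration format.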
TDP1 cell noCPT: qHTS for Inhibitors of human tyrosyl-DNA phosphodiesterase 1 (TDP1): qHTS in cells in absence of CPT; Potency, µM (series often up to 46.2 µM), for inactives: at the highest dose activity change, negative = growth inhibition, actives largely listed as inhibitors; actives 15% (n = 420,000); AID 686978, 2013; DT40 Tdp1-/- hTDP1 cells, no CPT, ATP luminescence, 48 h; also: potency is read from the fitted curve at half-maximal effect; % is scaled to controls: 0 for no effect and ±100 for the full control effect; nearly all actives have a fitted effect of over 55% in size
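Stably hTDP1-transfected Tdp1-null chicken DT40 cells were treated with library compounds minus camptothecin and grown for at least 48 hr at 37 °C, after which cellular ATP was quantified by luminescence.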
HepG2 viability: qHTS for Inhibitors of TGF-b: Cytotox Counterscreen. AID 588856, 2011. HepG2 CAGA-GFP viability, ATP luminescence, 18 h. Potency, µM (titrated, usually from 46.1 µM), for the others: top-dose activity change, negative = cytotoxicity, usual class: cytotoxic. actives 0.76% (n = 410,000); also: potency is read from the fitted curve at half-maximal effect
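HepG2 CAGA-GFP cells (1000/well, DMEM with 1% FBS) received compound, then TGF-beta at 500 pg/mL final, and were incubated 18 hours at 37 degrees C. Viability was read by CellTiter-Glo luminescence. Media-only wells were set as complete cell-killing and DMSO as no toxicity.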
TGFb SMAD3 inh: qHTS for Inhibitors of TGF-b | actives 1.2% (n = 410,000) | Potency, µM (top dose mostly 46.1 µM), inactives show at the top dose activity, negative = inhibition, most hits filed as inhibitors | AID 588855, 2011 | HepG2 CAGA-GFP TGF-b/SMAD3 reporter, GFP fluorescence, 18 h; TGF-beta stimulated, 500 pg/mL final; also: potency is read from the fitted curve at half-maximal effect; % is scaled to controls: 0 for no effect and ±100 for the full control effect; nearly all actives have a fitted effect of over 65% in size
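HEPG2 CAGA-GFP reporter cells (1000/well, DMEM with 1% FBS) received compounds, then recombinant TGF-beta at 500 pg/mL final for 18 hours at 37 degrees C. Per-cell GFP summed per well was normalised to unstimulated and stimulated DMSO controls before curve fitting.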
TDP1 block: qHTS Assay for Inhibitors of Tyrosyl-DNA Phosphodiesterase (TDP1). recombinant TDP1, AlphaScreen DNA substrate cleavage. AID 485290, 2010. Potency, µM (doses to about 130 µM), for the others: top-dose activity change, negative = inhibition, usual class: inhibitors. Tyrosyl-DNA phosphodiesterase 1 (Homo sapiens), Q9NUW8. actives 0.28% (n = 350,000); also: potency is read from the fitted curve at half-maximal effect; % is scaled to controls: 0 for no effect and ±100 for the full control effect; nearly all actives have a fitted effect of over 40% in size
Target sequence (Q9NUW8 whole entry, looked up): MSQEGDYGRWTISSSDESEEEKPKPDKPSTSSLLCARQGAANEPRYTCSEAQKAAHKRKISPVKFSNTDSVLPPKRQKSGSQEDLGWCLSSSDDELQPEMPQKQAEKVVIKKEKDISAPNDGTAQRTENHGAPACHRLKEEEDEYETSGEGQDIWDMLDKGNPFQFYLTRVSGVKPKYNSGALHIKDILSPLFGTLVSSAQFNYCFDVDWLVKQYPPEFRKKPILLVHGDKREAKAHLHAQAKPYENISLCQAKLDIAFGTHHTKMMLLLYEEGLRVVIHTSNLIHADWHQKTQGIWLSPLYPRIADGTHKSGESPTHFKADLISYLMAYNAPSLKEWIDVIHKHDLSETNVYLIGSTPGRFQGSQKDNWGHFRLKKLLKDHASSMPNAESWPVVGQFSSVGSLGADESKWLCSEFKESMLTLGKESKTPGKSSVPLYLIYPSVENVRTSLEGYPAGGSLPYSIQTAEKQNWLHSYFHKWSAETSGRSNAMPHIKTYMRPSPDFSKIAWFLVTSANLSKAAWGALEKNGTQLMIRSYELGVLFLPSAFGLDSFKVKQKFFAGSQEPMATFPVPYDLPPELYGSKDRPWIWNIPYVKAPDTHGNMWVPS
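Tdp1 1 nM final; 15 min RT w/ cpd; substrate 15 nM, 5 min; beads 10 ug/ml, 10 min; AlphaScreen read. Neg ctrl: no enzyme.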
The depositor's hits bear a star; ? = inconclusive; . = not tested or not shown; ! = repeats disagree; [ ] = dose if it differs, or a comment. Rows were chosen to be rich in hits. Some 18% of all compounds tested hit in one or more screens of this group. Unless noted, calls follow the shape of the dose curve; as a rule, active = well fitted curve in the direction sought with a large enough effect; inconclusive = small, poorly fitted or top-dose-only effect, or another doubt; inactive = no such curve, though single readings can be large; an effect the other way counts as inactive or inconclusive.

SMILES | IL-1B inflam inh | TDP1 cell CPT | TDP1 cell noCPT | HepG2 viability | TGFb SMAD3 inh | TDP1 block
Cc1cc(C(=O)N2CCN(Cc3ccc4c(c3)OCO4)CC2)cs1 | 0 | -8% | -17% | -1% | -23% | 7%
CCc1ccc(CN(C)C(=O)c2cc(COc3ccc(-n4cncn4)cc3)on2)cc1 | ? | ? | 15µM* | -15% | ? | 2%
Cc1cc2nnn(-c3nnc(-c4ccccc4)c4ccccc34)c2cc1C | 9 | 26µM* | ? | -22% | -10% | 0%
COc1ccc(C2=C(C)C(=NCCCN3CCN(c4cc(C)ccc4C)CC3)NS2(=O)=O)cc1 | . | 4.6µM* | -103% | 10µM* | ? | 9%
COc1cc(C(=O)n2nc(-c3ccco3)nc2NCc2ccc(Cl)cc2)cc(OC)c1OC | . | -19% | ? | 14% | 15% | 2%
CCc1c(C)nc2cc(-c3ccc(OC)c(OC)c3)nn2c1NCC1CC1 | -94* | 13µM* | 16µM* | -32% | -1% | -6%
Cc1cccc(OCC(=O)Nc2ccccc2N2CCCCC2)c1 | 7 | 12µM* | ? | -25% | ? | -2%
COc1cc(C(=O)Nc2cccc(C(C)=O)c2)cc(OC)c1OC | ? | 4% | 5% | -7% | 13% | 5%
CCN(CC)c1ccc(C(=O)N/N=C(\C)c2ccc(OC)c(OC)c2)cc1 | 6 | -4% | 26µM* | -40% | 2% | 5%
S=C(NC1CCCCCC1)NC1CCCC1 | 0 | ? | ? | -4% | -8% | 0%
OC[C@H]1O[C@@H](n2cnc3cncnc32)[C@H](O)[C@@H]1O | . | 0.26µM* | 0.46µM* | . | . | 10%[56.1 µM]
Oc1ccc(N=Nc2ccccc2)o1 | -90* | 5.8µM* | 13µM* | 13µM* | ? | .
CCOC(=O)N1CCN(S(=O)(=O)c2ccc(C(=O)NNc3nc4c(C)cccc4s3)cc2)CC1 | 86 | 16µM* | 16µM* | -31% | ? | 11%
Cc1ccc(C(=O)NC2CC(C)(C)NC(C)(C)C2)cc1 | 17 | 15% | 10% | 1% | -5% | .
COc1ccc(CNc2cc(-c3ccccc3CN(C)C)ncn2)c(OC)c1 | . | -24% | ? | . | . | 4%[56.1 µM]
COc1ccccc1NC(=O)Nc1nc(CC(=O)Nc2ccc(F)c(F)c2)cs1 | -69* | ? | 15µM* | -4% | ? | -8%
CCCn1nc(NC(=O)c2cccs2)c2cc3cc(C)ccc3nc21 | -21 | ? | 16µM* | 2% | -4% | -12%
Cc1nn(C)c2c1c(C(F)(F)F)cc(=O)n2CC(=O)N1CCCCC1 | . | ? | -26% | 0% | 8% | -1%
CCOc1ccc(CCN2C(=S)N([C@@H](Cc3ccc(O)cc3)CN3CCC[C@@H]3CN3C(=S)NC[C@@H]3Cc3ccc(O)cc3)C[C@@H]2Cc2ccc(O)cc2)cc1 | -57* | ? | ? | . | . | .
O=C(NC(=S)Nc1ccccc1)c1cc(-c2ccccc2)nc2ccccc12 | 24 | 29µM* | ? | -2% | -10% | -7%
CC1=NN(C(N)=S)C(=O)C1N=Nc1ccc(Cl)cc1Cl (configuration not stated) | -6 | -15% | ? | -37% | 7% | 9%
Cc1cnc(C(=O)OC(C)C(=O)Nc2cccc3ccccc23)cn1 (configuration not stated) | -2 | -4% | 7% | 0% | -2% | -11%[0.505 µM]
COc1cc2c(cc1OC)CN(c1ccc(F)cc1[N+](=O)[O-])CC2 | -67* | -25% | ? | -21% | -13% | .
COC(=O)c1ccc(/C=N/Nc2nc(N3CCCCC3)nc(N3CCCCC3)n2)cc1 | 0 | -9% | -44% | -13% | ? | 5%
C(=C\c1ccccc1)/CN1CCN(C(c2cc3ccccc3o2)c2nnnn2C2CCCC2)CC1 (configuration not stated) | -20 | ? | ? | -37% | -4% | .
SMILES | IL-1B inflam inh | TDP1 cell CPT | TDP1 cell noCPT | HepG2 viability | TGFb SMAD3 inh | TDP1 block
C[C@H]1NC(=O)[C@]2(C)[C@@H](c3ccccc3)[C@H]3COc4ccccc4[C@@H]3N2C1=O | 0 | 0% | -14% | 9% | 6% | .
C=CCN(CC=C)C(=O)C1CCN(S(=O)(=O)c2ccc(N3CCCC3=O)cc2)CC1 | -4 | -28% | ? | 15% | 1% | 1%
Cc1ccc(NC(=O)CSc2c3c(nc4ccccc24)CCCC3)cc1F | . | ? | 15µM* | -77% | ? | 2%
CCOc1ccccc1NC(=O)N1CCCC(c2nc(-c3ccc(C)o3)no2)C1 (configuration not stated) | -16 | ? | ? | -16% | -24% | 0%
COc1ccc(-c2c(C#Cc3ccsc3)c3ccccc3n2C)cc1 | 21 | 21µM* | 23µM* | -2% | ? | .
COc1ccccc1Nc1nc(-c2sc(NC(=O)c3ccccc3)nc2C)cs1 | -21 | ? | ? | -11% | -2% | 6%
COCCNC(=S)N/N=C(\C)c1ccc(C)c([N+](=O)[O-])c1 | -65* | 1.3µM* | 1.5µM* | 15% | -4% | 9%
Cc1ccccc1NC(=O)CSc1nnc(Cc2ccccc2)c(=O)n1N | -6 | -9% | 1% | -15% | 10% | 1%
CCCCN1CC(COCc2ccccc2)Oc2cccc(N3CCCC3)c2S1(=O)=O (configuration not stated) | 15 | ? | 16µM* | -18% | -6% | .
COCCCNCCCCOc1cccc(Br)c1 | -21 | ? | ? | -2% | ? | 0%
